Measurements: PubChem BioAssay (Tox21)
Inconclusive results are not listed. Where a call stands in place of a potency, no number is given. Values without a mark were called inactive. The source made the active and inactive calls. Calls come from the whole dose curve.

test: p53 small molecule agonists, cell-based qHTS assay with rat liver microsomes: qHTS cell viability counter screen (AID 1963580); settings: p53RE-bla HCT-116 + rat microsomes, ATP viability, 16 h; series mostly up to 66 µM; note: nearly all actives have a fitted effect of over 45% in size
From the text: National Center for Advancing Translational Sciences [NCATS]
Division of Preclinical Innovation [DPI]
U.S. Environmental Protection Agency [EPA]
National Institutes of Environmental Health Sciences [NIEHS]
National Toxicology Program [NTP]
U.S. Food and Drug Administration [FDA]
p53, a tumor suppressor protein, is activated following cellular insult, including DNA damage and other cellular stresses. The activation of p53 regulates cell fate by inducing DNA repair, cell cycle arrest, apoptosis, or cellular senescence. The activation of p53, therefore, is a good indicator of DNA damage and other cellular stresses. The CellSensor p53RE-bla HCT-116 cell line contains a stably integrated beta-lactamase reporter gene under control of the p53 response elements. The activation of the reporter gene under culture conditions can be detected by fluorescence intensity. This cell line was used to screen the Tox21 10K compound library in the condition of presence of rat liver microsomes and to identify agonists that activate the p53 signaling pathway after in vitro metabolic activation (Ooka et al., Archive of Toxicology 96:1975-1987, 2022). The cytotoxicity of the Tox21 compound library against the p53 RE-bla HCT-116 cell line was tested in parallel by measuring the intra cellular ATP content in the same wells.
Tox21 Assay Protocol Summary:
The p53RE-bla cells were dispensed at 4,000cells/3ul/well in 1536-well black-clear bottom plates. After the assay plates were incubated at 37 C, 5% CO2 incubator for 5 hours, 23 nL of compounds dissolved in DMSO, positive controls or DMSO only was transferred to the assay plate. Following compound addition, 3 uL of rat liver microsomes (Molecular Toxicology, Boone, NC) at final concentration of 0.5 mg/mL and 1uL of B-Nicotinamide adenine dinucleotide 2'-phosphate (NADPH) at final concentration of 0.5 mg/mL were transferred to the assay plate. The plates were incubated at 37 C for 16 hours. 1 uL of LiveBLAzer detection mixture was added to each well and the plates were incubated at room temperature in the dark for 2 h. Fluorescence intensity at 460 and 530 nm emission and 405 nm excitation were measured by an Envision plate reader. For cell viability readout that measures cytotoxicity, 4 ul/well of CellTiter-Glo reagent was added into the assay plates using a Flying Reagent Dispenser. After 30 min incubation at room temperature, the luminescence intensity in the plates was measured using a ViewLux plate reader.

| SMILES | Potency | activity change, negative = cytotoxicity |
| --- | --- | --- |
| C[C@H]1c2cccc(O)c2C(O)=C2C(=O)[C@]3(O)C(O)=C(C(N)=O)C(=O)[C@@H](N(C)C)[C@@H]3[C@@H](O)[C@@H]21 | inactive | – |
| CC(C)(CO)[C@@H](O)C(=O)NCCCO | inactive | – |
| Oc1ccccc1F | inactive | – |
| CC(COc1ccccc1)NN (stereo not given) | inactive | – |
| CCCCCCCC/C=C\CCCCCCCC(=O)NCc1ccc(O)c(OC)c1 | inactive | – |
| CCOCCn1c(N2CCCN(C)CC2)nc2ccccc21 | inactive | – |
| CC1=CC(=O)/C(=C(/C)O)C(=O)O1 | inactive | – |
| CC(C)COCC(CN(Cc1ccccc1)c1ccccc1)N1CCCC1 (stereo not given) | inactive | – |
| Cc1ncc(COP(=O)(O)O)c(C=O)c1O | inactive | – |
| Clc1cccc(Cl)n1 | inactive | – |
| Fc1ccc(C(c2ccc(F)cc2)N2CCN(C/C=C/c3ccccc3)CC2)cc1 | inactive | – |
| FC(F)(Cl)C(F)(Cl)Cl | inactive | – |
| CCN1CCC[C@H]1CNC(=O)c1c(OC)ccc(Br)c1OC | inactive | – |
| C=O | inactive | – |
| Cc1cccc(C)c1NC(=O)CN(CC(=O)O)CC(=O)O | inactive | – |
| CCC/C=C(\C=O)CC | inactive | – |
| C/C=C/C=C/C=O | inactive | – |
| Cc1nc(Nc2ncc(C(=O)Nc3c(C)cccc3Cl)s2)cc(N2CCN(CCO)CC2)n1 | inactive | – |
| COC(=O)C1=C(C)NC(COC(N)=O)=C(C(=O)OC(C)C)C1c1cccc(Cl)c1Cl (stereo not given) | inactive | – |
| COC(=O)[C@H]1[C@H]2C[C@@H]3c4[nH]c5cc(OC)ccc5c4CCN3C[C@H]2C[C@@H](OC(=O)/C=C/c2ccc(O)c(OC)c2)[C@@H]1OC | inactive | – |

| SMILES | Potency | activity change, negative = cytotoxicity |
| --- | --- | --- |
| Clc1ccc(Cn2c(CN3CCCC3)nc3ccccc32)cc1 | inactive | – |
| O=C(O)CN(CCOCCOCCN(CC(=O)O)CC(=O)O)CC(=O)O | – | -3.51% [at 0.249 µM] |
| CCOc1ccc(NS(=O)(=O)c2ccc(N)cc2)nn1 | inactive | – |
| COc1cc(S(=O)(=O)Nc2ccccc2)c(OC)cc1N | inactive | – |
| O=C1c2ccccc2C(=O)N1SC1CCCCC1 | inactive | – |
| CCO/C=C1\N=C(c2ccccc2)OC1=O | inactive | – |
| COC(=O)NCCC[Si](OC)(OC)OC | inactive | – |
| CCC(C)OC(=O)N1CCCCC1CCO (stereo not given) | inactive | – |
| OC1CCCCC1c1ccccc1 (stereo not given) | inactive | – |
| S=P(N1CC1)(N1CC1)N1CC1 | inactive | – |
| CCCc1ccc(OC)cc1 | inactive | – |
| CCN(C(=O)N(CC)c1ccccc1)c1ccccc1 | inactive | – |
| CC(C)C(C)C | inactive | – |
| COC(OC)(C(=O)c1ccccc1)c1ccccc1 | inactive | – |
| Clc1cccc(-c2cc(Cl)cc(Cl)c2)c1 | inactive | – |
| CC(=O)OC(C)OC(=O)C(C)c1ccc(-c2ccccc2)c(F)c1 (stereo not given) | inactive | – |
| CCCC1CCC(=O)CC1 | inactive | – |
| CCCC(=O)O[C@]1(C(=O)CO)CC[C@H]2[C@@H]3CCC4=CC(=O)CC[C@]4(C)[C@H]3[C@@H](O)C[C@@]21C | inactive | – |
| CC(C)CCOC(=O)/C=C/c1ccccc1 | inactive | – |
| CC(C)CCCCCOC(=O)CCCCC(=O)OCCCCCC(C)C | inactive | – |
